Compounds with a hit are over-represented: about 3% of the library has one in this group of screens.
Mtb FBA inh: Mtb FBA enzyme inhibitors, primary screen, biochemical, fluorescence, strain H37Rv | Fructose-bisphosphate aldolase (Mycobacterium tuberculosis (strain ATCC 25618 / H37Rv)), … | purified M. tuberculosis FBA, fluorescence read-out | inhibition, % at 1 µM | hit rate 2.3% among 360,000 | AID 588726, 2011;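 note: 0% = vehicle and 100% = reference inhibitor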
Target sequence (P9WQA3 whole entry, looked up): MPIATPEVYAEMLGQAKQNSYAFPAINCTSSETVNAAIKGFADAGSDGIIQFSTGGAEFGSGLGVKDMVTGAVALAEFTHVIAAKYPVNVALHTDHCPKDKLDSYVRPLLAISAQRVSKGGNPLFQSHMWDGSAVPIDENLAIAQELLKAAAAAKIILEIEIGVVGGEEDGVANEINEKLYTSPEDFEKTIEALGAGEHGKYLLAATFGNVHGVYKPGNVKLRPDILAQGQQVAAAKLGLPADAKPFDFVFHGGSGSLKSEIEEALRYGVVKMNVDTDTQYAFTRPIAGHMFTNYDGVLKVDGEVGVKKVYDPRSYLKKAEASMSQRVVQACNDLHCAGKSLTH
GDH-TPI counter-1: GDH-TPI coupling enzyme inhibitors, primary screen, artefact control for M. tuberculosis FBA inhibitor project, biochemical, absorbance, full deck. hit rate 1.2% among 360,000. inhibition, % at 4.8 µM. GDH-TPI coupled enzyme counterscreen, NADH absorbance. AID 588335, 2011; in the data active = inhibition above about 30%;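 note: 0% = DMSO wells and 100% = wells lacking the enzyme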
BioA inh: M. tuberculosis BioA enzyme inhibitors, primary screen, biochemical, plate reader, single point, HTS. AID 602481, 2012. purified M. tuberculosis BioA enzyme. 7,8-diaminopelargonic acid synthase BioA (Mycobacterium tuberculosis). inhibition, % at 9.99 µM. hit rate 0.096% among 360,000; in the data active = inhibition above about 40%
BH1578 lux ind: inducers of Vibrio cholerae quorum light production without autoinducers, primary screen, BH1578 luxS cqsA deficient, single point | V. cholerae BH1578 lux reporter, luminescence, 6 h | activation, % at 18.7 µM | hit rate 0.16% among 350,000; in the data active = activation mostly above about 9.7%, no sharp cut-off
Mtb FBA confirm: M. tuberculosis aldolase blockers, biochemical, fluorescence, strain H37Rv, confirmation | inhibition, % at 1 µM | purified M. tuberculosis FBA, fluorescence read-out | AID 651616, 2012 | shares compounds with Mtb FBA inh | hit rate 78% among 5,600;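 note: 0% = vehicle wells and 100% = reference inhibitor wells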
GDH-TPI counter-2: GDH-TPI coupling enzyme inhibitors, artefact control for M. tuberculosis FBA inhibitor project, biochemical, fluorescence, high throughput | shares compounds with Mtb FBA inh | GDH-TPI coupled enzyme counterscreen | inhibition, % at 1 µM | hit rate 81% among 5,600 | AID 652141, 2013; in the data active = inhibition above about 10%
GDH-TPI dose: GDH-TPI coupling enzyme inhibitors, dose response, artefact control for M. tuberculosis FBA inhibitor project, biochemical, fluorescence, IC50. shares compounds with Mtb FBA inh. hit rate 79% among 170. GDH-TPI coupled enzyme assay, artifact counterscreen. IC50, µM. AID 652145, 2013; call rule not given here
Starred values were filed as active, the others as inactive. Cut-off read from the data, not from the text of the source, unless noted: active = inhibition above about 27%; inactive = the rest.

How did COc1ccc2[nH]c3c(=O)n(N)c(=O)[nH]c3c2c1 do in these assays?
Mtb FBA inh: 107*; GDH-TPI counter-1: 14; BH1578 lux ind: inactive; Mtb FBA confirm: 33*; GDH-TPI counter-2: 31*

Results for Cc1ccc(NC(=O)CN2C(=O)S/C(=C/c3ccncc3)C2=O)cc1 ?
Mtb FBA inh: 4; GDH-TPI counter-1: 8; BioA inh: -1; BH1578 lux ind: 1

What do the screens show for `CC(=O)Nc1ccc(S(=O)(=O)Nc2nc3ccccc3nc2Nc2cccc(O)c2)cc1`?
Mtb FBA inh: 75*; GDH-TPI counter-1: 25; BH1578 lux ind: 0; Mtb FBA confirm: 72*; GDH-TPI counter-2: 58*

Results for COc1ccc(OC(C)c2ccc(C#N)c(=O)[nH]2)cc1 (stereo unspecified) ?
Mtb FBA inh: 4; GDH-TPI counter-1: 10; BH1578 lux ind: inactive

How did COc1cc2[nH]c3c(=O)n(CCN4CCOCC4)cnc3c2cc1OC do in these assays?
Mtb FBA inh: 60*; GDH-TPI counter-1: 8; BioA inh: -1; BH1578 lux ind: 0; Mtb FBA confirm: active; GDH-TPI counter-2: active

How did CC(C)(C)n1nnnc1C(c1ccc(F)cc1)N(Cc1ccc(F)cc1)Cc1ccco1 (stereo unspecified) do in these assays?
Mtb FBA inh: -1; GDH-TPI counter-1: -8; BioA inh: -2; BH1578 lux ind: 3

Results for COc1ccccc1NC(=O)COC(=O)CCc1ccc(S(=O)(=O)N2CCOCC2)cc1 ?
Mtb FBA inh: 31*; GDH-TPI counter-1: 14; BioA inh: -1; BH1578 lux ind: inactive; Mtb FBA confirm: 162*; GDH-TPI counter-2: 134*

How did COC(=O)Nc1c(-c2ccccc2)nc2ccccn12 do in these assays?
Mtb FBA inh: 75*; GDH-TPI counter-1: 2; BioA inh: 0; BH1578 lux ind: inactive; Mtb FBA confirm: 188*; GDH-TPI counter-2: 140*

How did COC(OC)c1ccc(C#N)c(=O)[nH]1 do in these assays?
Mtb FBA inh: 58*; GDH-TPI counter-1: 9; BH1578 lux ind: 0; Mtb FBA confirm: -8; GDH-TPI counter-2: -5

Results for O=C(Nc1ccccc1F)c1cc(-c2ccco2)nc2ccccc12 ?
Mtb FBA inh: 19; GDH-TPI counter-1: 2; BH1578 lux ind: 0

What do the screens show for `Nc1nc(-c2ccccc2)[nH]c(=O)c1N`?
Mtb FBA inh: 29*; GDH-TPI counter-1: 16; BioA inh: -2; BH1578 lux ind: 0; Mtb FBA confirm: 72*; GDH-TPI counter-2: 53*

How did Cc1ccccc1-c1nc(C#N)c(N2CCC(C)CC2)o1 do in these assays?
Mtb FBA inh: 48*; GDH-TPI counter-1: 12; BioA inh: -3; BH1578 lux ind: 0; Mtb FBA confirm: 51*; GDH-TPI counter-2: 46*

What do the screens show for `CC(Oc1ccc2c3c(c(=O)oc2c1)CCCC3)C(=O)NCc1cccnc1` (stereo unspecified)?
Mtb FBA inh: 71*; GDH-TPI counter-1: 11; BioA inh: 11; BH1578 lux ind: 0; Mtb FBA confirm: active; GDH-TPI counter-2: 155*

Results for CCCCNc1c(-c2cccc(-c3ccc(OC)cc3)c2)nc2ccc(C)cn12 ?
Mtb FBA inh: 31*; GDH-TPI counter-1: 6; BioA inh: 0; BH1578 lux ind: inactive; Mtb FBA confirm: 7; GDH-TPI counter-2: 2

What do the screens show for `Cc1ccc(NC(=O)C2CCN(S(=O)(=O)c3cccs3)CC2)cc1`?
Mtb FBA inh: -1; GDH-TPI counter-1: -2; BH1578 lux ind: -2

How did CCCCn1c(=NC(=O)c2ccc3c(c2)OCO3)c(C#N)cc2c(=O)n3cccc(C)c3nc21 do in these assays?
Mtb FBA inh: 77*; GDH-TPI counter-1: -2; BioA inh: 1; BH1578 lux ind: inactive; Mtb FBA confirm: active; GDH-TPI counter-2: active

What do the screens show for `N=c1c(C(=O)NC2CCCCC2)cc2c(=O)n3ccccc3nc2n1Cc1ccco1`?
Mtb FBA inh: 36*; GDH-TPI counter-1: 5; BioA inh: 0; BH1578 lux ind: -2; Mtb FBA confirm: 12; GDH-TPI counter-2: -1; GDH-TPI dose: >10

What do the screens show for `Cc1nc(NC(=O)c2ccco2)sc1C(=O)O`?
Mtb FBA inh: 2; GDH-TPI counter-1: 12; BioA inh: 0; BH1578 lux ind: 0

What do the screens show for `Cn1cnc(S(=O)(=O)N[C@@H]2C=C[C@H](CC(=O)NCC3CCCCC3)O[C@H]2CO)c1`?
BioA inh: 0

Results for Cc1cccn2c(=O)c3cc(S(=O)(=O)c4ccc(Br)cc4)c(=N)n(C4CCCCC4)c3nc12 ?
Mtb FBA inh: 1; GDH-TPI counter-1: -2; BioA inh: 1; BH1578 lux ind: inactive

How did COCC(=O)N1C[C@@H](C)[C@@H](OC)CN(C)C(=O)c2cc(NC(=O)c3cc(C)on3)ccc2OC[C@H]1C do in these assays?
BioA inh: -2

How did C[C@@H]1CN([C@H](C)CO)C(=O)Cc2cc(NC(=O)Nc3ccc(C(F)(F)F)cc3)ccc2O[C@@H]1CN(C)S(=O)(=O)c1cn(C)cn1 do in these assays?
BioA inh: 2

What do the screens show for `COc1ccc(C(C#N)=Cc2ccccc2OC)cc1`?
Mtb FBA inh: 0; GDH-TPI counter-1: 11; BioA inh: -1; BH1578 lux ind: inactive

What do the screens show for `CCn1cc(/C=C(\NC(=O)c2cc(OC)c(OC)c(OC)c2)C(=O)NCCCN2CCOCC2)c2ccccc21`?
Mtb FBA inh: -11; GDH-TPI counter-1: 14; BH1578 lux ind: inactive

What do the screens show for `COc1ccc(NC(=O)N(C)C[C@@H]2OCCCC[C@@H](C)Oc3ccc(NC(=O)CCC(F)(F)F)cc3C(=O)N([C@@H](C)CO)C[C@H]2C)cc1`?
BioA inh: 2

Results for [N-]=[N+]=Nc1ccccc1C[C@@]1(C(=O)NCc2ccccc2)N=C(c2ccc(OCCCO)cc2)O[C@@H]1c1ccccc1N=[N+]=[N-] ?
BioA inh: -1

Results for C[C@H]1CN([C@@H](C)CO)C(=O)Cc2cc(NS(=O)(=O)c3cccs3)ccc2O[C@@H]1CN(C)CC1CCCCC1 ?
BioA inh: 3

How did CN1CCCc2cc3c(C(F)(F)F)cc(=O)oc3nc21 do in these assays?
Mtb FBA inh: 30*; GDH-TPI counter-1: 8; BioA inh: -1; BH1578 lux ind: 0; Mtb FBA confirm: 130*; GDH-TPI counter-2: 111*
